Results filed as inconclusive are left out. Calls of active or inactive are those of the source. Unless noted, calls come from the whole dose curve; as a rule, active = well fitted inhibition curve with a large enough effect; inconclusive = small, poorly fitted or top-dose-only effect; inactive = flat fitted curve, though single readings scatter.
How the values were obtained:
[1] = qHTS drug screen for cell cycle checkpoint inhibitors in PARPi-resistant BRCA-mutant ovarian cancer cell lines. (AID 1963452; calls by dose curve); details: PEO1/OlaR viability, CellTiter-Glo luminescence, 96 h, stronger effect = lower value
Summary of the method: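 PEO1, PEO4 and PEO1/OlaR ovarian cancer cells, 600 per well, exposed 96 h at 37C to a dilution series. Viability read by CellTiter-Glo luminescence, normalized to DMSO and empty wells; activity summarized as Z-AUC.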

[2] = qHTS profiling for inhibitors of Plasmodium falciparum proliferation (AID 504749); note: nearly all actives have a fitted effect of over 60% in size; note: potency is the fitted concentration of half-maximal effect;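 for activity, negative = inhibition: 0% = DMSO vehicle and full inhibition = artemisinin control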; details: P. falciparum in erythrocytes, SYBR Green DNA, 72 h
Summary of the method: (§1)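 Three-day growth assay of blood-stage parasites in erythrocytes (0.3% parasitemia, 2.5% hematocrit) at 37 C, 5% CO2, quantified by SYBR Green DNA staining after overnight detergent lysis.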

[3] = test system: 3D7; experiment: as above; details: P. falciparum in erythrocytes, SYBR Green DNA, 72 h; series mostly up to 28.7 µM
Summary of the method: as §1

[4] = test system: 7G8; experiment: as above; details: P. falciparum in erythrocytes, SYBR Green DNA, 72 h; series mostly up to 28.7 µM
Summary of the method: as §1

[5] = test system: AA1029; experiment: as above; details: P. falciparum in erythrocytes, SYBR Green DNA, 72 h; series mostly up to 28.7 µM
Summary of the method: as §1

[6] = test system: AS120; experiment: as above; details: P. falciparum in erythrocytes, SYBR Green DNA, 72 h; series mostly up to 28.7 µM
Summary of the method: as §1

[7] = test system: ATS189; experiment: as above; details: P. falciparum in erythrocytes, SYBR Green DNA, 72 h; series mostly up to 28.7 µM
Summary of the method: as §1

[8] = test system: ATS95; experiment: as above; details: P. falciparum in erythrocytes, SYBR Green DNA, 72 h; series mostly up to 28.7 µM
Summary of the method: as §1

[9] = test system: C2A; experiment: as above; details: P. falciparum in erythrocytes, SYBR Green DNA, 72 h; series mostly up to 28.7 µM
Summary of the method: as §1

[10] = test system: CP185; experiment: as above; details: P. falciparum in erythrocytes, SYBR Green DNA, 72 h; series mostly up to 28.7 µM
Summary of the method: as §1

[11] = test system: CP191; experiment: as above; details: P. falciparum in erythrocytes, SYBR Green DNA, 72 h; series mostly up to 28.7 µM
Summary of the method: as §1

[12] = test system: CP192; experiment: as above; details: P. falciparum in erythrocytes, SYBR Green DNA, 72 h; series mostly up to 28.7 µM
Summary of the method: as §1

[13] = test system: CP194; experiment: as above; details: P. falciparum in erythrocytes, SYBR Green DNA, 72 h; series mostly up to 28.7 µM
Summary of the method: as §1

[14] = test system: CP201; experiment: as above; details: P. falciparum in erythrocytes, SYBR Green DNA, 72 h; series mostly up to 28.7 µM
Summary of the method: as §1

[15] = test system: CP211; experiment: as above; details: P. falciparum in erythrocytes, SYBR Green DNA, 72 h; series mostly up to 28.7 µM
Summary of the method: as §1

[16] = test system: CP217; experiment: as above; details: P. falciparum in erythrocytes, SYBR Green DNA, 72 h; series mostly up to 28.7 µM
Summary of the method: as §1

[17] = qHTS for identification of novel therapeutic agents for treatment of microphthalmiaassociated transcription factor (MiT) renal cell carcinoma (RCC) (AID 1963991); details: CellTiter-Glo, 48 h, stronger effect = lower value
Summary of the method: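 Three TFE3-fusion RCC lines (UOK109, UOK124, UOK145), 500 cells/well in complete medium, were treated with MIPE 4.0 compounds for 48 hours at 37 C. Viability was by CellTiter-Glo luminescence, normalized to DMSO (100%) and empty wells (0%); curves fitted over 11 concentrations.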

[18] = test system: CP203; experiment: qHTS profiling for inhibitors of Plasmodium falciparum proliferation (AID 504749); note: nearly all actives have a fitted effect of over 60% in size; note: potency is the fitted concentration of half-maximal effect;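 for activity, negative = inhibition: 0% = DMSO vehicle and full inhibition = artemisinin control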; details: P. falciparum in erythrocytes, SYBR Green DNA, 72 h; series mostly up to 28.7 µM
Summary of the method: as §1

[19] = test system: CP215; experiment: as above; details: P. falciparum in erythrocytes, SYBR Green DNA, 72 h; series mostly up to 28.7 µM
Summary of the method: as §1

[20] = measured here: PEO1 parental Z-AUC
[21] = at 28.7 µM (top of the series), parasite line A
[22] = at 28.7 µM (top of the series), parasite line B
[23] = TFE3-RCC UOK109 viability, measured here: UOK109 Z-AUC
[24] = TFE3-RCC viability, measured here: UOK124 Z-AUC
[25] = TFE3-RCC viability, measured here: UOK145 Z-AUC
[26] = at 12.8 µM (top of the series), parasite line A
[27] = at 12.8 µM (top of the series), parasite line B

CN(C)C(=O)COC(=O)Cc1ccc(OC(=O)c2ccc(N=C(N)N)cc2)cc1
-0.623: Z-AUC [1, 20]
inactive: Z-AUC [1] -0.267 | activity, negative = inhibition [2, 21] -4.03% | activity, negative = inhibition [2, 22] 4.45% | Potency [3] | Potency [4] | Potency [5] | Potency [6] | Potency [7] | Potency [8] | Potency [9] | Potency [10] | Potency [11] | Potency [12] | Potency [13] | Potency [14] | Potency [15] | Potency [16]
-0.684: Z-AUC ([1]; measured here: PEO4 Z-AUC)

Cc1c(OCC(F)(F)F)ccnc1CS(=O)c1nc2ccccc2[nH]1 (stereo unspecified)
inactive: Z-AUC [1] 1.49 | activity, negative = inhibition [2, 21] -19.3% | activity, negative = inhibition [2, 22] -5.11% | Potency [3] | Potency [5] | Potency [6] | Potency [7] | Potency [8] | Potency [9] | Potency [10] | Potency [11] | Potency [12] | Potency [13] | Potency [14] | Potency [18] | Potency [15] | Potency [19] | Potency [16]
0.275: z-score [17, 25]
0.51: z-score [17, 23]
0.689: Z-AUC [1, 20]
0.798: Z-AUC ([1]; measured here: PEO4 Z-AUC)
0.775: z-score [17, 24]

CCC(C)(Oc1ccc(C2(c3ccc(OC(C)(CC)C(=O)O)cc3)CCCCC2)cc1)C(=O)O (stereo unspecified)
0.795: Z-AUC ([1]; measured here: PEO4 Z-AUC)
inactive: Z-AUC [1] 0.486 | activity, negative = inhibition [2, 21] 2.31% | activity, negative = inhibition [2, 22] -9.49% | Potency [3] | Potency [4] | Potency [5] | Potency [6] | Potency [7] | Potency [8] | Potency [9] | Potency [10] | Potency [11] | Potency [13] | Potency [14] | Potency [15] | Potency [19] | Potency [16]
0.92: Z-AUC [1, 20]

CCOC(=O)c1c(C)n(C)c2ccc(O)cc12
0.765: Z-AUC [1, 20]
inactive: Z-AUC [1] 1.13 | activity, negative = inhibition [2, 21] 15.4% | activity, negative = inhibition [2, 22] 20.5% | Potency [3] | Potency [4] | Potency [5] | Potency [6] | Potency [7] | Potency [8] | Potency [9] | Potency [10] | Potency [11] | Potency [12] | Potency [13] | Potency [14] | Potency [19] | Potency [16]
0.891: Z-AUC ([1]; measured here: PEO4 Z-AUC)

c1ccc2[nH]c(-c3cscn3)nc2c1
-0.852: z-score [17, 25]
-0.345: z-score [17, 23]
-0.204: Z-AUC [1, 20]
0.0577: Z-AUC ([1]; measured here: PEO4 Z-AUC)
0.601: z-score [17, 24]
inactive: Z-AUC [1] -1.4 | activity, negative = inhibition [2, 22] -25.8% | Potency [3] | Potency [4] | Potency [5] | Potency [6] | Potency [8] | Potency [9] | Potency [11] | Potency [12] | Potency [13] | Potency [14] | Potency [15] | Potency [19] | Potency [16]

CC(C)c1ccc2oc3nc(N)c(C(=O)O)cc3c(=O)c2c1
inactive: Z-AUC [1] -0.387 | activity, negative = inhibition [2, 21] -29.9% | activity, negative = inhibition [2, 22] -11.5% | Potency [3] | Potency [7] | Potency [8] | Potency [9] | Potency [10] | Potency [12] | Potency [13] | Potency [14] | Potency [15] | Potency [19]
0.464: z-score [17, 24]
0.341: Z-AUC [1, 20]
0.404: z-score [17, 25]
0.263: Z-AUC ([1]; measured here: PEO4 Z-AUC)
0.102: z-score [17, 23]

Cc1nc(Nc2ncc(C(=O)Nc3c(C)cccc3Cl)s2)cc(N2CCN(CCO)CC2)n1
active: Potency [4] 5.62 µM | Potency [6] 12.6 µM
-0.444: Z-AUC ([1]; measured here: PEO4 Z-AUC)
-2.38: Z-AUC [1, 20]
inactive: Z-AUC [1] -3.38 | activity, negative = inhibition [2, 22] -17.2% | Potency [12] | Potency [14]

NNc1nncc2ccccc12
0.517: z-score [17, 25]
inactive: Z-AUC [1] 0.571 | activity, negative = inhibition [2, 26] -1.16% | activity, negative = inhibition [2, 27] -10.3% | Potency [5] | Potency [8] | Potency [9] | Potency [10] | Potency [12] | Potency [13] | Potency [14] | Potency [15] | Potency [16]
0.709: Z-AUC [1, 20]
0.892: Z-AUC ([1]; measured here: PEO4 Z-AUC)
active: Potency [4] 0.891 µM | Potency [7] 3.55 µM | Potency [11] 3.55 µM
-0.0991: z-score [17, 23]
0.525: z-score [17, 24]

O=C(O)c1cccc(-c2noc(-c3ccccc3F)n2)c1
0.852: Z-AUC [1, 20]
inactive: Z-AUC [1] 0.225 | activity, negative = inhibition [2, 21] -1.01% | activity, negative = inhibition [2, 22] 10.4% | Potency [3] | Potency [4] | Potency [5] | Potency [6] | Potency [7] | Potency [8] | Potency [9] | Potency [10] | Potency [11] | Potency [12] | Potency [13] | Potency [14] | Potency [18] | Potency [15] | Potency [19] | Potency [16]
1.3: Z-AUC ([1]; measured here: PEO4 Z-AUC)

Cc1cc2cc3c(C)cc(=O)oc3c(C)c2o1
0.841: Z-AUC ([1]; measured here: PEO4 Z-AUC)
inactive: Z-AUC [1] 0.166 | activity, negative = inhibition [2, 26] 2% | activity, negative = inhibition [2, 27] 12.4% | Potency [3] | Potency [4] | Potency [5] | Potency [6] | Potency [7] | Potency [8] | Potency [9] | Potency [10] | Potency [11] | Potency [12] | Potency [13] | Potency [14] | Potency [15] | Potency [19] | Potency [16]
0.892: Z-AUC [1, 20]

Cc1ccc(NC(=O)c2ccc(CN3CCN(C)CC3)cc2)cc1Nc1nccc(-c2cccnc2)n1
inactive: Z-AUC [1] -0.776
-0.808: Z-AUC [1, 20]
active: Potency ([2]; parasite line B) 11.2 µM | Potency [4] 7.94 µM | Potency [5] 11.2 µM | Potency [6] 8.91 µM | Potency [7] 12.6 µM | Potency [8] 10 µM | Potency [9] 11.2 µM | Potency [16] 11.2 µM
-0.886: Z-AUC ([1]; measured here: PEO4 Z-AUC)

O=C1c2ccccc2-c2n[nH]c3cccc1c23
inactive: Z-AUC [1] 0.0207 | activity, negative = inhibition [2, 21] -18.5% | activity, negative = inhibition [2, 22] -1.75% | Potency [3] | Potency [5] | Potency [6] | Potency [7] | Potency [8] | Potency [9] | Potency [10] | Potency [11] | Potency [12] | Potency [13] | Potency [14] | Potency [15] | Potency [16]
-0.118: Z-AUC [1, 20]
0.208: Z-AUC ([1]; measured here: PEO4 Z-AUC)

— PubChem BioAssay (NCATS)
